beta cell repl – inducers of MIN6 beta-cell proliferation, primary screen, ATP luminescence, uHTS | MIN6 cells proliferation, ATPlite luminescence, 48 h; cells starved in 0.2% serum; 100% = growth in 10% serum | proliferation, % at 10 µM | 330,000 tested, 0.29% active | AID 2380, 2010;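 active = compounds whose signal lies at least 3.5 SD above the mean of all wells on their plate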;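 also: 0% = DMSO-treated cells in low-serum medium and 100% = 10% serum control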
FAS-TE inh – FAS thioesterase domain inhibitors, primary screen, biochemical, fluorescence intensity, uHTS. recombinant FAS-TE, OMFH fluorogenic substrate, fluorescence endpoint. inhibition, % at 15 µM. 360,000 tested, 0.67% active. AID 602261, 2012;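 active = compounds whose normalised, plate-corrected inhibition of enzyme fluorescence in the single-dose primary screen is 50% or more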;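 also: 0% = DMSO with enzyme and 100% = substrate without enzyme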
NR3A LBD binder – binders of NR3A ligand-binding domain, primary screen, biophysical, differential scanning fluorimetry, uHTS. Glutamate receptor ionotropic, NMDA 3A (GRIN3A) ligand-binding domain. NR3A LBD differential scanning fluorimetry, Tm shift; 0% = protein alone, 100% = glycine-bound protein. Tm shift relative to glycine control, % at 25 µM. 340,000 tested, 2.5% active. AID 1259313, 2017;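 active = melting temperature shift of at least 10% of the positive control shift, at one fixed dose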
MPTP inh – mitochondrial permeability transition pore inhibitors, primary screen, biochemical, isolated mouse mitochondria, absorbance; Ca2+ swelling absorbance, 30 min; inhibition, % at 10 µM; 360,000 tested, 1.4% active;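 active = inhibition of 50% or more, scaled per plate between neutral and stimulator controls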;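 also: 0% = DMSO wells given calcium and 100% = 1 mM EGTA wells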
p-CIP stab down – p/CIP-EGFP fusion destabilizers, primary screen, fluorescence, F442A cells; decrease of EGFP signal, % at 10 µM; 16 h; Q05BA5; AID 1984, 2009; 290,000 tested, 0.01% active;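 active = EGFP signal decrease of at least 30% at 10 µM or well 3 SD below plate mean, unless failing retest; inactive = the rest, including hits failing retest or dose response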
Rh123 counter – fluorescence retest of MPTP screen hits in isolated mitochondria, single concentration; 5,000 tested, 78% active; membrane potential, Rhodamine 123 fluorescence; inhibition, % at 10 µM; shares compounds with MPTP inh; in the data active = inhibition above about 22%;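 also: 0% = DMSO vehicle and 100% = positive control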
MPTP swell DR – mitochondrial permeability transition pore inhibitors, dose response, biochemical, absorbance, uHTS hits. isolated mitochondria swelling. shares compounds with MPTP inh. 780 tested, 58% active. IC50, µM; in the data active = IC50 below about 20 µM
MPTP cs DR – fluorescent counter-screen in isolated mitochondria, dose response, counter-screen for MPTP inhibitor project, biochemical, fluorescence, uHTS hits. shares compounds with MPTP inh. isolated mitochondria counterscreen, fluorescence read-out. IC50, µM. 780 tested, 49% active; in the data active = IC50 below about 80 µM
* marks the source's active call; other numbers are inactive results; i = inactive; . = no result shown; + = active, no number. Compounds with a hit are over-represented: about 4.1% of the library has one in this group of screens.

SMILES | beta cell repl | FAS-TE inh | NR3A LBD binder | MPTP inh | p-CIP stab down | Rh123 counter | others
N#Cc1cc2sc3nc4ccccc4n3c2cc1C#N | -1.1 | . | . | . | 8.2 | .
COc1ccc(NC(=O)C2Cc3c(-c4ccc5c(c4)OCO5)ccnc3O2)cc1 (stereo not given) | . | 4.8 | . | -0.6 | . | .
CC(=O)Nc1ccc2nc(NC(=O)c3cccs3)sc2c1 | -4.4 | -2.1 | 6.6 | 1.7 | -2.1 | .
CCCCCCCCNC(C)C(O)c1ccc(SC(C)C)cc1 (stereo not given) | -8.0 | . | 2.0 | 85.9* | 0.5 | 11.1
Nc1ccc(S(=O)(=O)Nc2nc(-c3ccccc3)cc(-c3ccccc3O)n2)cc1 | . | 1.5 | . | 1.0 | . | .
COC[C@H]1CCCN1c1ccc2c(c1)O[C@@H](COCc1ccccc1)CN([C@H](C)c1ccccc1)S2(=O)=O | . | 18.1 | . | 0.3 | . | .
O=C(Nc1ccccc1)N(CCCN1CCOCC1)Cc1ccccc1F | -3.5 | -6.7 | -0.2 | 2.2 | -1.4 | .
Cc1cc(C)cc(CC(=O)N2CCC2(C)C(=O)NS(=O)(=O)c2cccc(F)c2)c1 (stereo not given) | . | -5.5 | . | 1.2 | . | .
Nc1c2c(nc3sc4c(c13)CCCC4)CCCCCC2 | -1.6 | -2.3 | -1.1 | 86.1* | 7.0 | 103.5*
CCOc1cc(CNCc2ccncc2)cc(Br)c1OCc1ccc(F)cc1 | -5.2 | 12.8 | 0.5 | 97.9* | -5.5 | 15.0 | MPTP swell DR=8.41*;MPTP cs DR=25.7*
CC1(C(=O)NS(=O)(=O)c2ccc(Br)cc2)CCN1C(=O)c1cccc(F)c1 (stereo not given) | . | -7.7 | . | -0.4 | . | .
CCn1c(=S)sc2c(=O)n(-c3ccccc3)c(SCC(=O)NCc3ccco3)nc21 | -0.6 | 17.8 | 0.9 | -2.1 | -3.8 | .
N#C/C(=C\c1ccc(Cl)cc1)c1nc(-c2ccco2)cs1 | -0.6 | 19.9 | -5.1 | 1.2 | -11.4 | .
CCSc1nsc(NC(=O)Nc2cccc(OC)c2)n1 | -5.0 | 3.5 | 15.6* | 84.1* | -7.0 | 85.4*
O=C(NCCN1CCC(n2c(=O)[nH]c3ccccc32)CC1)c1cccs1 | . | -14.5 | . | -1.9 | . | .
Brc1ccccc1OCCCCn1cnc2ccccc21 | -6.5 | 15.8 | 6.7 | 84.9* | -3.5 | 90.5*
Cc1ccc(-n2nnnc2-c2ccccc2)cc1 | 4.4 | -1.1 | -1.5 | 4.2 | 12.2 | .
Cc1cccc(Nc2nc(N3CCN(C)CC3)nc(N)c2[N+](=O)[O-])c1 | -2.3 | 3.2 | 4.4 | 69.2* | -34.8 | -14.6 | MPTP swell DR=i;MPTP cs DR=>80
COc1ccc(Nc2sc(C(=O)c3ccc(Cl)cc3)c(N)c2C(=O)Nc2ccccc2OC)cc1 | -4.5 | 16.4 | 0.8 | 67.8* | 2.2 | 75.4*
COc1ccc(N=c2cc(-c3ccc(O)cc3)oc3ccccc23)cc1 | -6.0 | 8.7 | -1.1 | 68.5* | 0.6 | 72.8*
CC(C)(C)c1ccc(CSc2nc(N)cc(=O)[nH]2)cc1 | -5.8 | 8.7 | -2.3 | 66.7* | -13.8 | 76.3*
CNC(=S)N/N=C/c1cc(Br)cc(Br)c1O | 0.0 | 27.6 | -2.7 | 88.4* | -13.7 | 60.5*
CC(C)[C@H](NC(=O)OC(C)(C)C)c1nnc(SCC(=O)Nc2ccc(Br)cc2)o1 | 3.8 | 0.6 | -5.6 | 82.2* | -11.4 | 53.4*
C/C(=N\NC(=O)c1cccc(Cl)c1)C1C(=O)c2ccccc2C1=O | -5.6 | 5.0 | 8.0 | 88.6* | 7.4 | 85.3*
CCSc1nnc(NC(=O)NC(CC)(C(F)(F)F)C(F)(F)F)s1 | -7.1 | -1.8 | -0.4 | 88.2* | 4.7 | 102.0*
SMILES | beta cell repl | FAS-TE inh | NR3A LBD binder | MPTP inh | p-CIP stab down | Rh123 counter | others
S=C(NCc1ccccc1)Nc1ccc2cn[nH]c2c1 | 1.2 | -3.1 | -11.6 | 1.7 | 2.6 | .
CC(C#N)(CCc1ccccn1)CCc1ccccn1 | . | -9.2 | 0.5 | -1.0 | . | .
CCc1cccc(CC)c1N(COC)C(=O)Cn1c(CO)nc2ccccc21 | 0.8 | -7.6 | 1.2 | 2.0 | 2.0 | .
CCOC(=O)N1CCN(c2ncnc3c2[nH]c2ccc(F)cc23)CC1 | -3.3 | -1.9 | 0.4 | 98.4* | -19.2 | 84.3*
Cc1ccc(N(CC(=O)NCCc2ccc(F)cc2)S(=O)(=O)c2ccc(Cl)c([N+](=O)[O-])c2)c(C)c1 | -6.2 | 32.0 | -0.3 | 67.8* | -8.7 | 70.0*
CSc1cccc(NC(=O)NCc2cccc(CNC(=O)Nc3cccc(SC)c3)c2)c1 | -4.8 | 24.9 | 15.8* | 68.1* | -6.4 | 63.0*
CCN(c1ccccc1)S(=O)(=O)c1ccc(C(=O)NC2CCN(Cc3ccccc3)CC2)cc1 | -6.4 | 2.2 | 2.4 | 65.7* | . | 63.8*
CN(C)c1nn(C(=O)Nc2cccc(C(F)(F)F)c2)cc1-c1ccccc1 | -2.6 | 8.9 | -3.1 | 90.4* | -4.2 | 100.7*
O=C(C1CC1)N1CCC(c2nc(-c3ccc(S(=O)(=O)N4CCCC4)cc3)no2)CC1 | 1.5 | 12.6 | 7.3 | -0.2 | 1.2 | .
CC1(C(=O)NCC2CC2)Cc2c(-c3ccc4c(c3)OCO4)ccnc2O1 (stereo not given) | . | -4.6 | . | 0.9 | . | .
COc1ccc2c(c1)CCC1C2CCC2(C)C(O)C(=O)CC12 (stereo not given) | . | -1.4 | -0.2 | -0.3 | . | .
O=c1[nH]cnc2c1ncn2C1CCC(CO)O1 (stereo not given) | . | -2.4 | . | 1.1 | . | .
COc1ccc(C(C(=O)Nc2ccc(F)cc2)N2CCN(c3cccc(C(F)(F)F)n3)CC2)cc1 (stereo not given) | . | . | . | 2.4 | . | .
COc1ccc(-c2nn(-c3ccccc3)cc2/C=N/O)cc1OC | -2.8 | -9.3 | -0.4 | 1.1 | -28.4 | .
COc1ccc(Cl)cc1N1CCN(CCNC(=O)Nc2ccccc2C)CC1 | -1.9 | 16.8 | -7.9 | 93.8* | 5.9 | -7.3 | MPTP swell DR=i;MPTP cs DR=32.1*
C=CCNC(=S)Nc1ccc(Br)cc1F | -3.4 | -4.5 | 0.4 | 8.9 | -3.1 | .
N#Cc1cc(Oc2ccccc2)c(-n2nnc3ccccc32)cc1C#N | -0.7 | 1.4 | 2.6 | 1.6 | -6.0 | .
O=[N+]([O-])c1ccc(O)c(Nc2ncnc3ccccc23)c1 | -0.6 | -12.0 | 0.0 | 6.0 | 3.4 | .
CCc1ccccc1NC(=O)c1cccc(NC(=O)/C=C/c2ccco2)c1 | -4.2 | 0.1 | -3.7 | 3.6 | 0.1 | .

Source: PubChem
